In PubChem BioAssay AID1159580 (chemical genetic matrix, 2015):
About 2,000 (36%) of roughly 5,500 compounds were called active. About 18% were inconclusive and are not listed. Rule as the data show it: active = normalized growth mostly below about 0.91 (no sharp cut-off); inconclusive = no clear call, values can overlap the other calls; inactive = mostly above about 0.92. The list shows a part of the results.

Test: chemical genetic growth profiling, strain panel (AID 1159580);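 also: tested at 20 µM; growth read once vehicle control cultures reached saturation at 30 °C; 1 = growth at the plate median or of vehicle wells; lower values mean less growth of the strain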
Conditions: growth OD

Measured: normalized growth

COc1cccc2c1CCC1=CC(=O)CC[C@@]12C
inactive: S. cerevisiae deletion strains, locus YJR075W, strain HOC1, hits give low values 0.973 | S. cerevisiae deletion strains, locus YKL009W, strain mrt4, hits give low values 0.98 | S. cerevisiae deletion strains, locus YKL068W, hits give low values 1 | S. cerevisiae deletion strains, locus YKL085W, strain MDH1 (second series), hits give low values 0.982 | S. cerevisiae deletion strains, locus YKL085W, strain MDH1, hits give low values 0.982 | S. cerevisiae deletion strains, locus YKL160W, strain elf1, hits give low values 1 | S. cerevisiae deletion strains, locus YKL190W, strain CNB1, hits give low values 1.01 | S. cerevisiae deletion strains, locus YKR001C, strain vps1, hits give low values 0.986 | S. cerevisiae deletion strains, locus YKR026C, strain gcn3, hits give low values 0.994 | S. cerevisiae deletion strains, locus YKR091W, strain srl3, hits give low values 0.998 | S. cerevisiae deletion strains, locus YLL001W, strain dnm1, hits give low values 1 | S. cerevisiae deletion strains, locus YLL026W, hits give low values 0.992 | S. cerevisiae deletion strains, locus YLL041C, strain sdh2, hits give low values 0.995 | S. cerevisiae deletion strains, locus YLR027C, strain aat2, hits give low values 1.01 | S. cerevisiae deletion strains, locus YLR039C, strain RIC1, hits give low values 1.1 | S. cerevisiae deletion strains, locus YLR058C, strain SHM2, hits give low values 0.993 | S. cerevisiae deletion strains, locus YLR102C, strain apc9, hits give low values 0.993 | S. cerevisiae deletion strains, locus YLR221C, strain rsa3, hits give low values 0.988 | S. cerevisiae deletion strains, locus YLR258W, strain gsy2, hits give low values 0.999 | S. cerevisiae deletion strains, locus YLR262C, strain YPT6 (second series), hits give low values 1.05 | S. cerevisiae deletion strains, locus YLR262C, strain YPT6, hits give low values 1.1 | S. cerevisiae deletion strains, locus YLR268W, strain sec22, hits give low values 0.973 | S. cerevisiae deletion strains, locus YLR320W, strain mms22, hits give low values 1 | S. cerevisiae deletion strains, locus YLR330W, strain CHS5, hits give low values 0.998 | S. cerevisiae deletion strains, locus YLR342W, strain FKS1 (second series), hits give low values 0.941 | S. cerevisiae deletion strains, locus YLR342W, strain FKS1, hits give low values 0.997 | S. cerevisiae deletion strains, locus YLR357W, strain rsc2, hits give low values 1.02 | S. cerevisiae deletion strains, locus YLR370C, strain arc18, hits give low values 0.99 | S. cerevisiae deletion strains, locus YLR371W, strain rom2, hits give low values 0.988 | S. cerevisiae deletion strains, locus YLR384C, strain iki3, hits give low values 1.02 | S. cerevisiae deletion strains, locus YLR418C, strain cdc73, hits give low values 0.9 | S. cerevisiae deletion strains, locus YML016C, strain PPZ1, hits give low values 0.989 | S. cerevisiae deletion strains, locus YML032C, strain rad52, hits give low values 0.988 | S. cerevisiae deletion strains, locus YML120C, strain ndi1, hits give low values 0.988 | S. cerevisiae deletion strains, locus YML124C, strain tub3, hits give low values 0.988 | S. cerevisiae deletion strains, locus YMR058W, strain fet3, hits give low values 1 | S. cerevisiae deletion strains, locus YMR078C, strain ctf18, hits give low values 0.985 | S. cerevisiae deletion strains, locus YMR125W, strain sto1, hits give low values 1 | S. cerevisiae deletion strains, locus YMR129W, hits give low values 0.991 | S. cerevisiae deletion strains, locus YMR205C, strain PFK2, hits give low values 1 | S. cerevisiae deletion strains, locus YMR223W, strain ubp8, hits give low values 0.964 | S. cerevisiae deletion strains, locus YMR231W, strain pep5, hits give low values 1 | S. cerevisiae deletion strains, locus YMR263W, strain SAP30, hits give low values 0.978 | S. cerevisiae deletion strains, locus YMR307W, strain GAS1, hits give low values 0.957 | S. cerevisiae deletion strains, locus YNL067W, strain RPL9B, hits give low values 0.984 | S. cerevisiae deletion strains, locus YNL071W, strain lat1, hits give low values 1 | S. cerevisiae deletion strains, locus YNL128W, strain TEP1, hits give low values 1.01 | S. cerevisiae deletion strains, locus YNL153C, strain GIM3, hits give low values 0.989 | S. cerevisiae deletion strains, locus YNL209W, strain ssb2, hits give low values 1.02 | S. cerevisiae deletion strains, locus YNL233W, strain BNI4, hits give low values 0.988 | S. cerevisiae deletion strains, locus YNL248C, strain rpa49, hits give low values 1.01 | S. cerevisiae deletion strains, locus YNL250W, strain rad50, hits give low values 0.997 | S. cerevisiae deletion strains, locus YNL271C, strain bni1, hits give low values 0.985 | S. cerevisiae deletion strains, locus YNL298W, strain CLA4, hits give low values 0.969 | S. cerevisiae deletion strains, locus YNL307C, strain MCK1, hits give low values 0.933 | S. cerevisiae deletion strains, locus YNL322C, strain KRE1 (second series), hits give low values 1.01 | S. cerevisiae deletion strains, locus YNL322C, strain KRE1, hits give low values 1 | S. cerevisiae deletion strains, locus YNR049C, strain mso1, hits give low values 1.02 | S. cerevisiae deletion strains, locus YNR052C, strain pop2, hits give low values 0.996 | S. cerevisiae deletion strains, locus YOL006C, strain TOP1, hits give low values 0.863 | S. cerevisiae deletion strains, locus YOL012C, strain htz1 1.1 | S. cerevisiae deletion strains, locus YOL147C, strain pex11, hits give low values 0.982 | S. cerevisiae deletion strains, locus YOR001W, strain rrp6, hits give low values 1.02 | S. cerevisiae deletion strains, locus YOR061W, strain CKA2, hits give low values 0.996 | S. cerevisiae deletion strains, locus YOR069W, strain VPS5, hits give low values 1 | S. cerevisiae deletion strains, locus YOR070C, strain gyp1, hits give low values 1 | S. cerevisiae deletion strains, locus YOR080W, strain dia2, hits give low values 1 | S. cerevisiae deletion strains, locus YOR083W, strain WHI5, hits give low values 1.01 | S. cerevisiae deletion strains, locus YOR106W, strain vam3, hits give low values 1.01 | S. cerevisiae deletion strains, locus YOR136W, strain idh2, hits give low values 0.992 | S. cerevisiae deletion strains, locus YOR144C, strain elg1, hits give low values 0.991 | S. cerevisiae deletion strains, locus YOR184W, strain ser1, hits give low values 0.913 | S. cerevisiae deletion strains, locus YOR265W, strain rbl2, hits give low values 1 | S. cerevisiae deletion strains, locus YOR270C, strain vph1, hits give low values 0.915 | S. cerevisiae deletion strains, locus YOR290C, strain snf2, hits give low values 1.02 | S. cerevisiae deletion strains, locus YOR316C, strain cot1, hits give low values 0.99 | S. cerevisiae deletion strains, locus YPL051W, strain arl3, hits give low values 1 | S. cerevisiae deletion strains, locus YPL055C, strain LGE1, hits give low values 0.946 | S. cerevisiae deletion strains, locus YPL078C, strain atp4, hits give low values 1 | S. cerevisiae deletion strains, locus YPL106C, strain sse1, hits give low values 1.02 | S. cerevisiae deletion strains, locus YPL240C, strain hsp82, hits give low values 0.995 | S. cerevisiae deletion strains, locus YPL241C, strain CIN2, hits give low values 1 | S. cerevisiae deletion strains, locus YPR119W, strain clb2, hits give low values 0.989 | S. cerevisiae deletion strains, locus YPR141C, strain kar3, hits give low values 0.997 | S. cerevisiae deletion strains, locus YPR163C, strain tif3, hits give low values 0.979 | S. cerevisiae deletion strains, locus YPR167C, strain met16, hits give low values 0.983 | S. cerevisiae deletion strains, strain wtn01, hits give low values 0.96 | S. cerevisiae strains, strain wild type, hits give low values 1.01
